# Reference: PubChem BioAssay AID1851 (National Center for Advancing Translational Sciences (NCATS), 2009)
# Several values for one entry are separate records, joined by “and”; a condition that tells them apart may be missing. Identical values can stand only once. Screen size: about 16,000 compounds; about 4,000 (25%) were called active. Not shown: some 26% with an inconclusive outcome. The call rests on the fitted dose curve; in most records, active means well fitted curve in the direction sought with a large enough effect; inconclusive means small, poorly fitted or top-dose-only effect, or effect the other way; inactive means no such curve, though single readings can be large or run the other way. The list is a sample of the results. Some structures have more than one record in an assay (separate samples or runs), and their calls can disagree.
# Target: Cytochrome P450 2C9 (Homo sapiens) (UniProt P11712)
# Assay: Cytochrome panel assay with activity outcomes
# Details: recombinant CYP, pro-luciferin dealkylation, luminescence, p450-cyp2c9; series mostly up to 57.1 µM
# On the % scale 0 is the no-effect control and ±100 the full control effect.
# Sequence of Cytochrome P450 2C9 (Homo sapiens) (P11712 whole entry, looked up): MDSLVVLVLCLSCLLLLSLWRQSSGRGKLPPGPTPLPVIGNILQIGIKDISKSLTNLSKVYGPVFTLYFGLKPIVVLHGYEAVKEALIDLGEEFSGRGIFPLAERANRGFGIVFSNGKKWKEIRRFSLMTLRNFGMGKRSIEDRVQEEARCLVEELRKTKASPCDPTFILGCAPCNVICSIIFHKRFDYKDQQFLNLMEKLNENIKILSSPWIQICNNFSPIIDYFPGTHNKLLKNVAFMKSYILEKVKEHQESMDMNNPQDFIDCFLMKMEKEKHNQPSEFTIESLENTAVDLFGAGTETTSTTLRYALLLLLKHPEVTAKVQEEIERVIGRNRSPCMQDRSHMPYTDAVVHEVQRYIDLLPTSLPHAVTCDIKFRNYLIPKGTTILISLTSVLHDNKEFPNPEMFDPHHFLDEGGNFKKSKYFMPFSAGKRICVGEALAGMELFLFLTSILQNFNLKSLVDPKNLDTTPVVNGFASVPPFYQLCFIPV
SMILES,"activity, negative = inhibition",AC50
CCCCNc1ccc(C(=O)OCCOCCOCCOCCOCCOCCOCCOCCOCCOC)cc1,–,inactive
COCCNc1ncnc2ccc(-c3ccc(N(C)C)cc3)cc12,-3.32% [at 2.29 µM] (inactive),–
NCCNc1ncnc2ccc(Cl)cc12,6.44% [at 11.4 µM] (inactive),–
COc1ccc(C(NC(=O)c2ccc(-c3ccccc3)cc2)c2ccccc2)cc1 (stereo unspecified),–,inactive
c1cnc(N2CCN(Cc3ccc4c(c3)OCO4)CC2)nc1,–,inactive
CCOC(=O)C1=C(O)/C(=C/c2cc(OC)c(OC)c(OC)c2)N=C1C,–,inactive
CSc1nc(N)c2ncn([C@H]3O[C@H](COP(=O)(O)OP(=O)(O)O)[C@@H](O)[C@@H]3O)c2n1,–,inactive
COCCNC(=O)c1onc(CSc2cccc(Cl)c2)c1C(=O)O,–,3.98 µM (active)
O=C1CSc2ccc(C(=O)NCCC3=CCCCC3)cc2N1,–,inactive
CC(=O)c1ccc(OC(=O)C2c3ccccc3Oc3ccccc32)cc1,–,28.2 µM (active)
CCOC(=O)Oc1c(OC)cc(C(=O)O[C@H]2C[C@H]3CN4CCc5c([nH]c6cc(OC)ccc56)[C@@H]4C[C@H]3[C@@H](C(=O)OC)[C@@H]2OC)cc1OC,–,inactive
CC(=O)N(/N=C1\Sc2ccccc2C1=O)c1ccccc1C,–,14.1 µM (active)
COc1ccccc1CNc1cc(-c2c(C)noc2C)ncn1,-2.44% [at 2.29 µM] (inactive),–
CC1=N[C@@](C)(COC(=O)[C@]2(C)N[C@](C)(CO)CO2)COC1=O,11% [at 11.4 µM] (inactive),–
CCNc1ncc2nc(-c3cc(F)cc(F)c3)c(=O)n(CCOC)c2n1,–,inactive
CCOc1ccc(N2CC(C(=O)NCc3cccc(C)c3)CC2=O)cc1 (stereo unspecified),–,12.6 µM (active)
CCCn1c(C)nc2c(c1=O)c1nc3ccccc3nc1n2CCC1=CCCCC1,–,5.62 µM (active)
CC(C)(C)NCC[C@@H](O)c1cc(C(F)(F)F)nc2c(C(F)(F)F)cccc12,3.88% [at 11.4 µM] (inactive),–
COc1ccc(C(=O)NC2(C(F)(F)F)C(=O)Nc3c2c(=O)[nH]c(=O)n3CCc2ccc(OC)c(OC)c2)cc1 (stereo unspecified),–,inactive
O=C(c1cccc(F)c1)N1CCC2(CC1)CN(Cc1ccccc1)C2,–,inactive
O=C(c1ccncc1)N1CCC2(CC1)CN(Cc1cc(C(F)(F)F)cc(C(F)(F)F)c1)C2,–,inactive
Cc1ccc(-c2nc(-c3nccc4ccccc34)oc2-c2ccccc2)cc1,-0.601% [at 11.4 µM] (inactive),–
CCOc1ccc(NC(=O)C(=O)NCC2CCCN2CC)cc1 (stereo unspecified),–,inactive
Cc1cccc(NC(=O)CSc2nnc(-c3ccco3)c(-c3ccco3)n2)c1C,–,1.78 µM (active)

SMILES,"activity, negative = inhibition",AC50
COc1ccccc1-c1nc(N(C)C)c2ccccc2n1,-2.29% [at 2.29 µM] (inactive),–
OCCNCCCOc1cccc(Cl)c1Cl,–,inactive
CCCCOC(OCCCC)[C@H](O)CSc1ccc2ccccc2c1,–,2 µM (active)
c1ccc2sc(SCSc3nc4ccccc4s3)nc2c1,-1.3% [at 11.4 µM] (inactive),–
CC1CCCCN1c1nc(-c2ccncc2)nc2ccccc12 (stereo unspecified),–,0.398 µM (active)
Cc1ccc(C)c(NC(=O)C2CC(O)CN2C(=O)OC(C)(C)C)c1 (stereo unspecified),–,inactive
CCOC(=O)c1sc(NS(=O)(=O)c2ccccc2)nc1C,–,1 µM (active)
Cn1c(=O)c2[nH]c(COCc3nc4c([nH]3)c(=O)n(C)c(=O)n4C)nc2n(C)c1=O,7.37% [at 11.4 µM] (inactive),–
O=c1[nH]c2cc([N+](=O)[O-])c([N+](=O)[O-])cc2[nH]c1=O,–,inactive
COc1ccc(OC)c(C2N(c3cc(C)on3)C(=O)C3CCCN32)c1 (stereo unspecified),–,inactive
O=C(NCc1ccccc1)c1ccc2c(c1)C(=O)N(CC1CCCO1)C2=O (stereo unspecified),–,inactive
Cc1cccc(Cn2ncc(Cl)c(Cl)c2=O)c1,–,inactive
Cn1c(=O)c(-c2cccs2)nc2cnc(OCc3ccccc3)nc21,–,inactive
CC(C)(C)C(=O)Nc1ccnc(-c2cccnc2)n1,–,3.16 µM (active)
COc1ccccc1NC(=S)NNC(=O)c1c(Cl)c(C)nn1C,–,3.55 µM (active)
CCCc1ccc(Oc2cc(C)nc(N3CCOCC3)n2)cc1,–,25.1 µM (active)
COc1ccccc1CNC(=O)Cn1nnc(-c2ccncc2)n1,–,7.94 µM (active)
Cc1ccc(C(=O)CN(C(=O)c2ccc(Cl)cc2)N2C(=O)c3ccccc3C2=O)cc1,–,3.16 µM (active)
O=C(c1cnccn1)N1CCC[C@@]2(CCN(c3cccc(-c4ccccc4)c3)C2)C1,–,7.94 µM (active)
Cc1noc(C)c1-c1nccc(NCc2cccnc2)n1,3.9% [at 2.29 µM] (inactive),–
COCCNc1nc(-c2cccc(NS(C)(=O)=O)c2)nc2ccccc12,2.19% [at 2.29 µM] (inactive),–
CCOc1nc(N=C(N)N)nc2c(C)cccc12,–,inactive
N#Cc1cccc(-c2nc(NCCN3CCOCC3)c3ccccc3n2)c1,5.64% [at 2.29 µM] (inactive),–
C[C@@H](CN1CCC(Cc2ccccc2)CC1)[C@@H](O)c1ccc(O)cc1,–,inactive

SMILES,"activity, negative = inhibition",AC50
CCNc1ncc2nc(-c3cccc(C#N)c3)c(=O)n(CCC#N)c2n1,–,inactive
CCCC(=O)Nc1ccc(C(=O)NNC(=S)NC(=O)c2cccs2)cc1,–,20 µM (active)
CCOC(=O)c1cnc(N(C)C)nc1SC(=N)N,-5.38% [at 11.4 µM] (inactive),–
CN1CCC2(CC1)CCN(C(=O)c1ccncc1)CC2,–,inactive
[N-]=[N+]=Nc1ccc(C(=O)CSC[C@@H](NC(=O)CC[C@@H](N)C(=O)O)C(=O)NCC(=O)O)cc1,–,inactive
CN=C1N[C@H](c2ccccc2)N(c2ccccc2)S1,–,inactive
Cc1cc(C)c2cc(CN(Cc3nnnn3Cc3ccc(F)cc3)C3CCCC3)c(=O)[nH]c2c1,–,7.08 µM (active)
COc1ccc(CCNC(=O)CC(NS(=O)(=O)c2ccc(NC(C)=O)cc2)C(C)C)cc1OC (stereo unspecified),–,2.51 µM (active)
CCCSc1nnc2n(N)c(=O)c3ccccc3n12,–,inactive
Cc1cc(C)c(NC(=O)CSc2nnc(Cc3cccn3C)n2-c2ccc(F)cc2)c(C)c1,–,10 µM (active)
CCN1CCN(CCCNC(=O)c2cc3cc4ccc(OC)cc4nc3o2)CC1,–,inactive
COC(=O)c1ccc(C(NC(=O)c2ccco2)[C@]2(C)C[C@H]2C2CCCCC2)cc1 (stereo partly specified),–,10 µM (active)
Cc1cc(N2CCN(c3nc4ccccc4s3)CC2)n2ncnc2n1,–,inactive
COc1ccc(-n2c(=O)c(-c3ccccc3)nc3cncnc32)cc1,–,inactive
COc1ccc(C(=O)OC(C)CN2CCN(C)CC2)cc1OC (stereo unspecified),–,inactive
CC[N+](CC)(CC)CCOc1cccc(OCC[N+](CC)(CC)CC)c1OCC[N+](CC)(CC)CC,–,inactive
CC(C)(C)c1ccc(CN(Cc2ccco2)Cc2nnnn2C2CCCC2)cc1,–,3.55 µM (active)
Fc1ccc(Nc2ncnc3ccc(-c4ccoc4)cc23)cc1,-12.3% [at 2.29 µM] (inactive),–
CCn1c2ccccc2c2cc(N=C3SC(CC(=O)Nc4ccccc4OC)C(=O)N3C)ccc21 (stereo unspecified),–,0.891 µM (active)
CC(=O)OC[C@@H]1O[C@H](C/C=N\OC[C@@H](O)COCc2ccco2)C=C[C@@H]1OC(C)=O,24.5% [at 11.4 µM] (inactive),–
C[N@+]1(CCC(=O)c2ccccc2)CC[C@H]2CC[C@H](C2)C1,8.55% [at 11.4 µM] (inactive),–
Cc1cnc(CNc2nc(-c3ccccc3C)nc3ccccc23)cn1,18.8% [at 2.29 µM] (inactive),–
CN1/C(=C\C=[N+](C)c2ccccc2)C(C)(C)c2ccccc21,–,inactive
Cc1ccc(NC(=O)N/C=C/c2ccco2)cc1C,–,15.8 µM (active)

SMILES,"activity, negative = inhibition",AC50
Cc1scc2c1N(C(=O)CN1CCN(C)CC1)c1ccccc1NC2=O,–,inactive and 2.51 µM (active)
Cc1ccc(CNC(=O)CCc2c(C)nc3ncnn3c2C)cc1,–,inactive
Cc1ccc(NC(=O)C2C3CCCC2C3c2ccccc2)cc1C (stereo unspecified),–,inactive
N#[N+]c1ccc(Nc2ccccc2)cc1,5.95% [at 11.4 µM] (inactive),–
O=C1C2C3c4ccccc4C(c4ccccc43)C2C(=O)N1c1nc(-c2ccccc2)cs1 (stereo unspecified),–,0.891 µM (active)
Cc1ncc([N+](=O)[O-])n1CC(=O)NCc1ccccc1,–,inactive
NCCCCCC(=O)O,–,inactive
CCOc1ccc(C(=O)CCC(=O)O)cc1,–,inactive
C#CC[N+](CC)(CC)CC#Cc1cccc(Cl)c1,–,inactive
COC(=O)[C@@]1(Cc2ccccc2)[C@H]2c3cc(C(=O)N4CCCC4)n(Cc4nc5ccccc5[nH]4)c3C[C@H]2CN1C(=O)c1ccccc1,–,1 µM (active)
CCn1c(SCC(=O)Nc2sc3c(c2C(N)=O)CCC(C)C3)nnc1-c1ccco1 (stereo unspecified),–,3.16 µM (active)
COc1ccc(Oc2nc(C)cc(C)c2S(=O)(=O)c2ccc(C)cc2)cc1,–,14.1 µM (active)
COc1ccc2c(c1)OC1=C(C(=O)CCC1)C2C1=C(O)CCCC1=O (stereo unspecified),–,22.4 µM (active)
CC(C)(C)c1ccc(OCC(=O)O)c(Cl)c1,-19.9% [at 11.4 µM] (inactive),–
COc1ccc(Oc2ncc3nc(-c4cccs4)c(=O)n(C)c3n2)cc1,–,3.16 µM (active)
Oc1ccc(Cc2cc(Cl)cc(Cl)c2O)cc1Cl,–,0.2 µM (active)
COc1ccc(COC(=O)N/N=C2/C[C@@H](O)[C@@H](O)[C@@H]3[C@@H]4C(=O)N([C@@H](C)c5ccccc5)C(=O)[C@H]4CC[C@@H]23)cc1,-19.2% [at 11.4 µM] (inactive),–
Nn1nnc2ccccc21,–,inactive
CCC[C@H]1C(=O)N2C(N(C)C)=Nc3ccc(C)cc3N2C1=O,-23.7% [at 25.6 µM] (inactive),–
COc1ncc2ncc(=O)n(CCC#N)c2n1,–,inactive
CC1(C)[C@@H]2CC[C@]1(C)[C@@H](OC(=O)/C=C\c1ccccc1)C2,-14.1% [at 11.4 µM] (inactive),–
O=C(/C=C/c1cccnc1)c1ccc(NC(=O)c2cccc(Br)c2)cc1,–,4.47 µM (active)
CCCNC(=O)OC[C@H]1O[C@@H](CCO/N=C2/[C@H]3O[C@@H]3[C@@H](O)[C@H]3[C@H]2CCn2c(=O)n(-c4ccccc4)c(=O)n23)C=C[C@@H]1Oc1ccc(OC)cc1,-24.3% [at 11.4 µM] (inactive),–
CC(C)CN1CC[C@@]2(CCCN(S(=O)(=O)c3ccccc3)C2)C1,–,inactive
